Screening results (PubChem BioAssay)
Sampled rows, rich in hits. Any-hit rate of the full collection: about 1.6%.
PREPL inhibitor = PREPL enzyme inhibitors, primary screen, biochemical, fluorescence polarization. Prolyl endopeptidase-like (Homo sapiens), Q4J6C6. recombinant PREPL, fluorescence polarization activity-based probe. inhibition, % at 5.96 µM. 0.68% of 320,000 active. AID 2751, 2010; in the data active means inhibition above about 43%
VLA-4 inh = inhibition in human VLA-4 binding assay, primary screen, VLA-4 allosteric modulator project, MLPCN library, flow cytometry, VLA-4 expressing cells | Integrin alpha-4 (Homo sapiens), P13612 | ligand binding flow cytometry | inhibition, % (about 7 µM as worked out from the volumes in the protocol) | 0.2% of 330,000 active; in the data active means inhibition above about 50%
Pemphigus Ab inh = inhibitors of pemphigus antibody binding to DSG3, primary screen, biochemical, bead-based, flow cytometry, scFv-GFP; DSG3-coupled beads, scFv-anti-DSG3-GFP binding; hits give low values; binding (percent of control), % at 10 µM; 0.48% of 310,000 active; AID 588358, 2011;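 active means binding more than 3 SD below its plate's average and above zero; inconclusive means below that plate limit but binding exactly zero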;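 further: hits lower antibody fragment binding to DSG3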
GRK2 inh = compounds blocking aptamer binding on GRK2 – biochemical, human GRK2, bead flow cytometry, HTS, primary screen; Beta-adrenergic receptor kinase 1 (Homo sapiens), P25098; FAM-aptamer displacement from GRK2; inhibition of aptamer binding, % at 10 µM; 0.59% of 330,000 active;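 active means inhibition of aptamer binding above 40%, roughly 3 SD of noise, on plates passing a quality check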;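 further: median bead fluorescence of bound FAM aptamer so fluorescent compounds give negative values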
GASC-1 inh = inhibitors of GASC-1 histone demethylase, primary screen, biochemical, fluorescence, DELFIA europium; 0.069% of 330,000 active; inhibition, % at 2.35 µM; GST-JMJD2C(1-420) H3K9me3 demethylation;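 active means more than half of a compound's replicate wells show inhibition beyond 50%, single wells judged on their own value; inconclusive means some, but no more than half, of replicates pass 50% inhibition; inactive means no replicate passes 50% inhibition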;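 further: signal counts dimethyl H3K9 product captured on neutravidin plate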
Target sequence (Q9H3R0 1-420 limits assumed): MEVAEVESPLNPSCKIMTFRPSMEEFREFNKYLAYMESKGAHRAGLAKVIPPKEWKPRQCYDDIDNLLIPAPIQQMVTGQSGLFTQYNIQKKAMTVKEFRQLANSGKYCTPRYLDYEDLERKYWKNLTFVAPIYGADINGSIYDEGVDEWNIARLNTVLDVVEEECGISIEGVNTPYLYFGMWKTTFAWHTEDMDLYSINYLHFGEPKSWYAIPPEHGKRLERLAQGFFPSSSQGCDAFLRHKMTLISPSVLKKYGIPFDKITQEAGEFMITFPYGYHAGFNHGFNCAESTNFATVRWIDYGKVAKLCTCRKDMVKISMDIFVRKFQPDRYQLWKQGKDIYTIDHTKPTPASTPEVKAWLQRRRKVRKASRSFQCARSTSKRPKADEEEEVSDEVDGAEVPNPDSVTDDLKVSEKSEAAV
VLA-4 allo CP = retest of VLA-4 allosteric modulators, confirmation, cell-based, cherry-picked plates, U937, HUTS-21 LIBS antibody; inhibition, % at 6.7 µM; AID 2813, 2010; U937 cells, HUTS-21 LIBS mAb binding, flow cytometry; LDV ligand present at threefold Kd; 2% of 1,300 active; shares compounds with VLA-4 inh; in the data active means inhibition above about 40%
A number is an active result; i = inactive; ? = inconclusive; nt = not tested or not shown.

SMILES	PREPL inhibitor	VLA-4 inh	Pemphigus Ab inh	GRK2 inh	GASC-1 inh	VLA-4 allo CP
O=C(COC(=O)CC(c1ccccc1)c1ccccc1)NCc1ccccc1	i	i	i	i	i	nt
Cc1c(NC(=O)C2CCCN2S(=O)(=O)c2ccccc2)c(=O)n(-c2ccccc2)n1C (stereo not drawn)	i	i	i	i	i	i
CCc1ccc(OC)c(S(=O)(=O)Nc2ccc(Cc3ccncc3)cc2)c1	i	i	i	i	i	nt
Cc1nc(NC(=O)COC(=O)C(C)NC(=O)c2ccccc2)c(Cl)cc1Cl (stereo not drawn)	i	i	i	i	nt	nt
CN(CC(=O)Nc1ccc(N2CCOCC2)cc1)C(=O)CCNC(=O)c1ccc(Br)cc1	i	49.9	i	i	i	i
COC(=O)c1ccc(/C=N/n2c(C)nc3ccccc3c2=O)cc1	i	i	i	i	i	i
CC1CCN(c2ccc3c(c2)S(=O)(=O)c2cccc(C(=O)NC4CCCCC4)c2C3=O)CC1	i	i	i	i	i	nt
COc1ccccc1NC(=O)N1CCC(NC(=O)C2CCCCC2)CC1	i	i	i	i	i	nt
CN(CC(=O)Nc1ccc(F)cc1)C(=O)COC(=O)c1cccc(N(C)C)c1	i	i	i	i	i	nt
CCCCC(=O)OCC(=O)N1N=C(c2c[nH]c3ccccc23)C(O)C1c1ccc(OC)cc1 (stereo not drawn)	i	i	i	i	i	nt
O=C(Cn1c(=O)oc2ccccc21)N1CCCC1	i	i	i	i	i	i
O=C1N[C@H](C(=O)O)CS1	i	53.9	nt	i	i	i
COc1ccc(OC)c(CNC(=O)CCCc2cn(C)c3ccccc23)c1	i	i	i	i	i	nt
O=C1COc2ccc(N3C(=O)c4ccccc4C3=O)cc2N1	i	52.2	nt	i	i	i
CCN(CC)c1ccc(/C=C(\C#N)C(N)=O)cc1	nt	nt	i	nt	nt	i
O=C(CCCCCN1C(=O)[C@@H]2Cc3ccccc3CN2C1=O)Nc1ccccc1Cl	i	i	i	i	i	nt
COc1ccc(/C=C/C(=O)NC(=S)Nc2ccc(Br)cn2)cc1	i	i	i	i	i	nt
C=CCc1cccc2cc(C(=O)NNC(=O)c3ccncc3)c(=O)oc12	i	i	i	i	i	nt
O=C1Nc2ccccc2O/C1=C\c1c(F)cccc1Cl	i	i	i	i	i	i
COc1ccc(CCNC(=O)c2cc(=O)[nH]c3ccc(Br)cc23)cc1OC	i	i	i	i	i	nt
Nc1cc(-c2ccc(Br)cc2)nn1S(=O)(=O)c1cccc2nsnc12	i	50	i	i	i	i
CCCc1nc2oc3c(=O)[nH]cnc3c2c2c1CCCC2	i	i	i	i	i	nt
CN1CC(=O)N(CC(=O)Nc2ccc(Br)cc2F)C1=O	i	70	nt	i	i	i
Cc1cc(N2CCN(C)CC2)nc2ccc(NC(=S)N3CCC4(CC3)OCCO4)cc12	i	i	i	i	i	nt
COc1cccc(CN2CCCC(C(=O)Nc3ccc(-c4cscn4)cc3)C2)c1 (stereo not drawn)	nt	i	i	i	i	nt
SMILES	PREPL inhibitor	VLA-4 inh	Pemphigus Ab inh	GRK2 inh	GASC-1 inh	VLA-4 allo CP
O=C(Nc1ccc2oc(-c3ccncc3)nc2c1)c1ccc2c(c1)OCCO2	i	i	i	i	i	nt
Oc1c(Br)cc(/C=N/n2c(-c3ccccc3)n[nH]c2=S)c(O)c1Br	nt	i	i	i	i	nt
Cc1ccc(S(=O)(=O)c2ccsc2NC(=O)c2ccccc2)cc1	nt	nt	i	nt	nt	nt
CCN(CC(=O)Nc1ccc(N2CCOCC2)cc1)CC(=O)NC(C)(C)C	i	i	i	i	i	i
Cc1ccc(S(=O)(=O)Nc2ncccn2)cc1	i	i	i	i	i	i
CCN(C(=O)COC(=O)c1cc(-c2ccc3cc(OC)ccc3c2)nc2ccccc12)C1CCS(=O)(=O)C1 (stereo not drawn)	i	i	nt	i	i	nt
CN(C(=O)Cn1c(=O)oc2ccccc21)C1CCCCC1	i	i	i	i	i	i
CCN(C[C@H]1N[C@@](Cc2ccccc2)(C(=O)OC)[C@H]2C(=O)N(Cc3ccccc3)C(=O)[C@@H]12)C(C)=O	i	i	i	i	nt	i
Cc1cccc(C)c1NC(=O)CNC(=O)CNC(=O)c1ccc2c(c1)OCO2	i	i	i	i	i	nt
CCOC(=O)NC(=O)/C(C#N)=C/c1ccc(N(C)C)cc1	i	i	i	i	i	i
O=C1CC[C@@H](C(=O)O)N1	i	i	i	i	nt	nt
C#CCOCCOCCOCCNc1nc(N2CCN(C(=O)[C@H](CC(N)=O)n3cc(C(N)[C@@H](C)CC)nn3)CC2)nc(N2CCN(C(=O)[C@H](CCC(=O)O)n3cc([C@@H](N)CCCCN)nn3)CC2)n1 (stereo partly drawn)	i	i	i	i	i	nt
Cc1c(C)n(C)c2ccc(C(=O)NCCCN3CCN(c4ccc(F)cc4)CC3)cc12	i	i	?	i	i	nt
Cc1cccc(N(CC(=O)Nc2c(C)n(C)n(-c3ccccc3)c2=O)S(C)(=O)=O)c1	i	i	i	i	i	i
Nc1ccc2c(c1)N1CCN=C1S2	i	i	i	i	i	nt
CCOC(=O)c1c(NC2=NS(=O)(=O)c3ccccc32)sc2c1CCCCC2	i	i	i	i	i	nt
Cc1cc(=O)oc2cc(OS(C)(=O)=O)ccc12	i	i	i	i	i	i
COc1ccc(Br)cc1CNC(=O)CCCc1cn(C)c2ccccc12	i	53	i	i	i	i
CN(CC(=O)Nc1ccc(F)cc1)C(=O)COC(=O)c1ccccc1	i	50	i	i	i	i
O=C(C[C@H]1C/C=C\CCCCC(=O)OC[C@H]2CCCN2C1=O)N[C@H](CO)Cc1ccccc1	i	i	i	i	i	nt
O=C(C1=C[C@@H](c2ccccc2)C[C@@H](OCc2ccc(CO)cc2)O1)N1CCOCC1	i	i	i	i	i	nt
COc1ccc(CCN2CC(C(=O)N(C)Cc3ccccc3OC)CCC2=O)cc1 (stereo not drawn)	i	i	i	i	i	nt
Cc1cc(S(=O)(=O)Nc2c(C)nn(C)c2C)c(Cl)cc1Cl	i	i	nt	i	i	nt
CCCCCN(C(=O)CCC(=O)OCC(=O)N1CCCC(C)C1)c1c(N)n(CCCC)c(=O)[nH]c1=O (stereo not drawn)	i	i	i	i	i	nt
